Experimental findings from PubChem BioAssay (NCATS) are described below.

Results filed as inconclusive are left out. Active and inactive are the calls of the source. The call rests on the fitted dose curve; in most records, active means well fitted curve in the direction sought with a large enough effect; inconclusive means small, poorly fitted or top-dose-only effect, or another doubt; inactive means no such curve, though single readings can be large; an effect the other way counts as inactive or inconclusive.

Assay [1] is described as follows: Quantitative High-Throughput drug screen in 47 multiple myeloma cell lines against the NCATS MIPE library collection: KMM1_JCRB cell viability assay (AID 1918960). Further: nearly all actives have a fitted effect of over 30% in size. In short, it runs like this:
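Viability screen: myeloma cells (500/well) incubated 48 h at 37 °C, humidified 5% CO2, with pinned library compounds; CellTiter-Glo added, luminescence read; DMSO wells set 100%, medium-only wells 0%.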

A short description of assay [2]: Quantitative High-Throughput drug screen in 47 multiple myeloma cell lines against the NCATS MIPE library collection: JIM3_ECACC cell viability assay (AID 1918963; further: nearly all actives have a fitted effect of over 35% in size). In short, it runs like this: (§1)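 Myeloma cells (500 per well) were exposed to MIPE 4.0 compounds by pin transfer and incubated 48 hours at 37C, 5% CO2. Viability was read as ATP by CellTiter-Glo luminescence, normalised to DMSO (100%) and media-only (0%) wells.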

A short description of assay [3]: Quantitative High-Throughput drug screen in 47 multiple myeloma cell lines against the NCATS MIPE library collection: JIM1_ECACC cell viability assay (AID 1918964). In short, it runs like this:
(§2)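 Luminescent ATP measurement with CellTiter-Glo gives viability, scaled between DMSO-only wells (100%) and media-only wells (0%). Cells, 500 per well, faced library compounds for 48 hours at 37C.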

Assay [4] can be described thus: Quantitative High-Throughput drug screen in 47 multiple myeloma cell lines against the NCATS MIPE library collection: INA6_PLB cell viability assay (AID 1918965; further: nearly all actives have a fitted effect of over 55% in size). An outline of the steps: (§3)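 CellTiter-Glo ATP luminescence gave viability after 48 h compound treatment at 37C of 500 multiple myeloma cells per well. Normalisation used DMSO-only wells as 100% and media-only wells as 0% viability; primary qHTS of approved and investigational drugs.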

Assay [5] in a line: Quantitative High-Throughput drug screen in 47 multiple myeloma cell lines against the NCATS MIPE library collection: JJN3_DSMZ cell viability assay (AID 1918966; further: nearly all actives have a fitted effect of over 50% in size). An outline of the steps:
as §2

A short description of assay [6]: Quantitative High-Throughput drug screen in 47 multiple myeloma cell lines against the NCATS MIPE library collection: H1112_PLB cell viability assay (AID 1918967; further: nearly all actives have a fitted effect of over 30% in size). An outline of the steps:
as §2

Assay [7] can be described thus: Quantitative High-Throughput drug screen in 47 multiple myeloma cell lines against the NCATS MIPE library collection: Karpas25_ECACC cell viability assay (AID 1918968; further: nearly all actives have a fitted effect of over 35% in size). An outline of the steps:
as §2

Assay [8] in a line: Quantitative High-Throughput drug screen in 47 multiple myeloma cell lines against the NCATS MIPE library collection: KHM11_PLB cell viability assay (AID 1918962). Further: nearly all actives have a fitted effect of over 35% in size. In short, it runs like this: as §1
A short description of assay [9]: Quantitative High-Throughput drug screen in 47 multiple myeloma cell lines against the NCATS MIPE library collection: KMS27_JCRB cell viability assay (AID 1918970). Further: nearly all actives have a fitted effect of over 30% in size. In short, it runs like this:
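CellTiter-Glo luminescence after 48 h drug exposure at 37 °C; 500 cells/well, 1536-well format, pin-tool compound addition; DMSO = 100%, media-only = 0% viability.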

Assay [10] in a line: Quantitative High-Throughput drug screen in 47 multiple myeloma cell lines against the NCATS MIPE library collection: Karpas417_ECACC cell viability assay (AID 1918961). Conditions: Karpas417 myeloma viability, CellTiter-Glo ATP luminescence, 48 h; viability (% of DMSO): at 45.8 µM (top of the series). An outline of the steps: as §3
Potency means the concentration at half of the fitted maximal effect.

For the compound `CC(=Cc1csc(C)n1)[C@@H]1C[C@H]2O[C@@H]2CCC[C@H](C)[C@@H](O)[C@@H](C)C(=O)C(C)(C)[C@@H](O)CC(=O)O1`, the Potency in assay [1] is 1 nM (active); in assay [3], 1 nM (active); in assay [5] it was 264 nM (active). In addition, the Potency result in assay [2], in assay [4], in assay [6] and in assay [7] was “inactive” throughout.

As for `CC[C@@H](C(N)=O)N1CCCC1=O`, the Potency entry in assay [1], in assay [8], in assay [2], in [5], in assay [6] and in assay [7] was “inactive” in each case.

As to `C[C@@]12OC(=O)[C@]1([C@@H](O)[C@@H]1C=CCCC1)NC(=O)[C@H]2CCCl`, the Potency in assay [1] was 7.4 nM (active); in assay [2], 23.5 nM (active); in [3] it was 20.9 nM (active); in assay [5] it was 33.2 nM (active); in assay [6], 0.0235 µM (active); in assay [7], 1 nM (active). In addition, the Potency in assay [9] was 18.7 nM (active).

For `C[C@]12COC(=O)C[C@@H]1CC[C@@H]1[C@H]2CC[C@@]2(C)[C@H]1CC[C@]2(C)O`, the Potency entry in [1], in assay [2], in assay [3], in assay [5] and in [6] was “inactive” each time.

Turning to `O=C(Nc1ccncc1)C(=O)c1cn(Cc2ccc(Cl)cc2)c2ccccc12`, the Potency in assay [1] was 18.7 nM (active); in [2], 14.8 nM (active); in assay [3] it was 16.6 nM (active); in assay [7], 46.9 nM (active); in [9], 20.9 nM (active).

Turning to `COc1ccc2c(c1)[C@]13CCCCC1C(C2)N(C)CC3` (stereo partly specified), the Potency entry in assay [1], in [2], in [3], in assay [7] and in assay [9] was “inactive” throughout.

In the case of `N=c1c2c(-c3ccccc3)c(-c3ccccc3)n(Cc3ccccc3)c2ncn1C1CCC(O)CC1` (stereo unspecified), the Potency is 662 nM (active) in assay [1]; 743 nM (active) in assay [2]; 833 nM (active) in [3]; 209 nM (active) in [4]; 18700 nM (active) in [5]; 6.62 µM (active) in assay [6]. Also, the Potency in assay [7] was 4180 nM (active); in assay [9], 3720 nM (active).

Regarding `CN[C@@H]1Cc2cccc3[nH]c(=O)n(c23)C1`, the Potency result in [1], in assay [2], in assay [5], in assay [7] and in [9] was “inactive” throughout.

For `C[C@]12Cc3cn[nH]c3C[C@@H]1CC[C@@H]1[C@H]2CC[C@@]2(C)[C@H]1CC[C@]2(C)O`, the Potency entry in assay [1], in assay [3], in assay [4], in [6] and in [7] was “inactive” each time. Moreover, the Potency in assay [5] was 14800 nM (active).

For `CN(C)NC(=O)CCC(=O)O`, the Potency entry in [1], in assay [2], in [3], in assay [6], in [7] and in assay [9] was “inactive” each time.

For the compound `C[C@]12CC[C@@H]3[C@@H](CCC4=CC(=O)CC[C@@H]43)[C@@H]1CC[C@@H]2OC(=O)CCc1ccccc1`, the Potency result in assay [1], in assay [2] and in [7] was “inactive” in each case.

Take `CCN1C[C@]2(OC(=O)c3ccccc3NC(C)=O)CC[C@H](OC)[C@@]34[C@H]5CC6[C@@H](OC)C[C@](O)(C(C[C@@H]23)[C@@H]14)[C@@]5(O)[C@@H]6OC`: the Potency entry in assay [1], in assay [2], in assay [6] and in assay [7] was “inactive” throughout.

For `C[C@@H]1[C@H](O)[C@@H](C)C=CC=CCCC=CC=CC=CC=C[C@H](O[C@H]2O[C@@H](C)[C@H](O)[C@@H](N)[C@@H]2O)CC2O[C@](O)(C[C@@H](O)[C@H](O)CC[C@@H](O)C[C@@H](O)C[C@@H](O)CC(=O)O[C@H]1C)C[C@H](O)[C@H]2C(=O)O`, the Potency result in assay [1], in assay [2], in assay [3], in assay [5], in assay [7] and in assay [9] was “inactive” throughout.

In the case of `CO[C@H]1CCC(O[C@H]2C[C@H]([C@]3(C)CC[C@]4(C[C@H](O)[C@@H](C)[C@@H]([C@@H](C)C=C(C)C(=O)[C@H](C)C[C@H](C)C(=O)O)O4)O3)O[C@]3(O[C@@H]([C@H]4O[C@@](O)(CO)[C@H](C)C[C@H]4C)C[C@H]3C)[C@H]2C)O[C@H]1C` (stereo partly specified), the Potency in assay [1] was 187 nM (active); in assay [2], 526 nM (active); in [4], 526 nM (active); in assay [5], 526 nM (active); in assay [7], 1480 nM (active).

Take `C[C@]12CCC(=O)C(O)=C1CC[C@@H]1[C@H]3CCC(=O)[C@@]3(C)CC[C@@H]12`: the Potency entry in [1], in [8], in assay [2] and in assay [9] was “inactive” in each case.

`NC1CC1c1ccccc1` (stereo unspecified): the Potency entry in assay [1], in [8], in [2], in assay [7] and in [9] was “inactive” in each case.

As for `O=C(O)CNC(=O)c1c(O)c2ccccc2n(Cc2ccccc2)c1=O`, the Potency result in assay [1], in assay [2], in [3], in assay [7] and in [9] was “inactive” throughout.

`COc1cc([C@@H]2c3cc4c(cc3[C@@H](O)C3COC(=O)C32)OCO4)cc(OC)c1O` (stereo partly specified): the Potency in assay [1] is 18.7 nM (active); in assay [2] it was 33.2 nM (active); in [3] it was 4.2 nM (active); in assay [5], 118 nM (active); in [7], 59 nM (active); in assay [9] it was 14.8 nM (active).

As to `CC(=O)OCC1=C(C(=O)O)N2C(=O)[C@@H](N)[C@@H]2SC1`, the Potency result in assay [8], in assay [2], in [6] and in assay [7] was “inactive” in each case. Moreover, the Potency in assay [9] is 7430 nM (active).

Take `C[C@@H]1O[C@@H](O[C@@H]2C=C3CC[C@@H]4[C@@H](CC[C@]5(C)[C@H](c6ccc(=O)oc6)CC[C@@]45O)[C@@]3(C)CC2)[C@H](O)[C@H](O)[C@H]1O`: the Potency in [10] was 14.8 nM (active); in assay [8] it was 29.6 nM (active); in assay [2], 29.6 nM (active); in [3], 13.2 nM (active); in [4] it was 26.4 nM (active); in [5], 46.9 nM (active). The Potency in assay [7] was 23.5 nM (active); in assay [9], 8.3 nM (active).
